We go through twelve compounds from PubChem BioAssay AID2283105 (EPA ToxCast).

Structures are written as SMILES. Active and inactive are the calls of the source. The calls were made as follows: active = hit-call score of the fitted dose curve at least 0.9, where 1 is the maximum; inactive = score below 0.9.

human CYP2E1, CYP2E1 (gene 1571), sequence (P05181 whole entry, looked up): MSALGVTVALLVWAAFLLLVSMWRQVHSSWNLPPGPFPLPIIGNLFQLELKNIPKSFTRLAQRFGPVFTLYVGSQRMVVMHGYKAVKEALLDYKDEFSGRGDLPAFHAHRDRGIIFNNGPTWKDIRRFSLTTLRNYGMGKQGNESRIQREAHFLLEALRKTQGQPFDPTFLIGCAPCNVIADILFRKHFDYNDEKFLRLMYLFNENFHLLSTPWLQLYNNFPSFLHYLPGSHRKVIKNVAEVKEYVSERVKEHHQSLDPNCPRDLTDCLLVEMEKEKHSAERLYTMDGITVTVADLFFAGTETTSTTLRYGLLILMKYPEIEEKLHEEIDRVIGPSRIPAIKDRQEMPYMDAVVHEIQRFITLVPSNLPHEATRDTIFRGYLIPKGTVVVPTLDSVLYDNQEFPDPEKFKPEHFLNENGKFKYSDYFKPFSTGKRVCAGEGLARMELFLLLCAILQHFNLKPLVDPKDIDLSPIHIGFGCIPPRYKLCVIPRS

The target in the experiment is human CYP2E1, CYP2E1 (gene 1571) (UniProt P05181). Put plainly: NVS_ADME_hCYP2E1: NovaScreen (NVS) CYP450-related Enzyme Activity (ADME) Assay for human CYP2E1. How it is done:
NVS_ADME_hCYP2E1 is a biochemical, single-readout assay that uses extracted gene-proteins in a cell-free assay. Measurements were taken 0.5 hour after chemical dosing in a 96-well plate.NVS_ADME_hCYP2E1 is one of one assay component(s) measured or calculated from the NVS_ADME_hCYP2E1 assay. It is designed to make measurements of enzyme activity, a form of enzyme reporter, as detected with fluorescence intensity signals by Fluorescence technology.Data from the assay component NVS_ADME_hCYP2E1 was analyzed into 1 assay endpoint. This assay endpoint, NVS_ADME_hCYP2E1, was analyzed in the positive analysis fitting direction relative to Acetonitrile as the negative control and baseline of activity. Using a type of enzyme reporter, loss-of-signal activity can be used to understand changes in the enzymatic activity as they relate to the gene CYP2E1. Furthermore, this assay endpoint can be referred to as a primary readout, because this assay has produced multiple assay endpoints where this one serves a enzymatic activity function. To generalize the intended target to other relatable targets, this assay endpoint is annotated to the cyp intended target family, where the subfamily is xenobiotic metabolism.
Binding assays used specific radioligands (tritiated, iodinated) with non-radioactive competitive displacement ligands in agonist or antagonist protocols (as indicated) and various reference compounds and inhibitors to titrate specific binding to receptors and transporters. Most enzyme assays (CYPs, kinases, phosphatases, proteases, HDACs) used recombinant protein and specific substrates (fluorescence mostly, some colorimetric and radioactive) and inhibitors, followed by a biochemical separation of substrate and product. All assays for the biochemical HTS were initially run in duplicate at a single concentration (10 uM for CYP450 assays and 25 uM for all others). Assay-chemical combinations meeting a pre-defined threshold (e.g., 30% inhibition and other criteria defined below) were then run in singleton concentration-response format with maximum concentration of 20 uM for CYPs and 50 uM for all others. Each assay was run with positive and negative controls, and concurrent controls on every plate. The follow-up (secondary) screen tested active chemical-pairs in concentration series, as well as a few additional assays not tested in the primary screen, some selected negative inactives, and several cases re-run in the concentration series for confirmatory purposes.
For the compound `FC(F)C(F)(F)OCC(Cn1cncn1)c1ccc(Cl)cc1Cl` (configuration not stated), the call was inactive.
The same measure, in the same setting: the result for `N#Cc1c[nH]cc1-c1cccc2c1OC(F)(F)O2` reads “inactive”.
Turning to `N#CSCSC#N`, the compound was classed as inactive.
A word on the AC50: it is the concentration at which the activity in the assay is half-maximal. In the case of `CC(C)(C)C(O)C(Oc1ccc(Cl)cc1)n1cncn1` (configuration not stated), the concentration at half-maximal activity (AC50) was 604 nM (active).
Regarding `COc1nn(CSP(=S)(OC)OC)c(=O)s1`, the outcome was inactive.
As to `CC[C@H](C)[C@H]1O[C@]2(C=C[C@@H]1C)C[C@@H]1C[C@@H](C/C=C(\C)[C@@H](O[C@H]3C[C@H](OC)[C@@H](O[C@H]4C[C@H](OC)[C@@H](NC)[C@H](C)O4)[C@H](C)O3)[C@@H](C)/C=C/C=C3\CO[C@@H]4[C@H](O)C(C)=C[C@@H](C(=O)O1)[C@]34O)O2`, the AC50 is 551 nM (active).
With `COP(=S)(OC)SCn1nnc2ccccc2c1=O`, the compound was called inactive.
The same measure, in the same setting: the result for `CC(C)NC(=O)N1CC(=O)N(c2cc(Cl)cc(Cl)c2)C1=O` reads “inactive”.
Take `CCC(=NOC/C=C/Cl)C1=C(O)CC(C2CCOCC2)CC1=O` (configuration not stated): the concentration at half-maximal activity (AC50) was 3500 nM (active).
The same measure, in the same setting: the result for `COP(=S)(OC)Oc1ccc([N+](=O)[O-])c(C)c1` reads 319 nM (active); that for `CCCN(CCOc1c(Cl)cc(Cl)cc1Cl)C(=O)n1ccnc1`, 486 nM (active).
For `COP(=S)(OC)Oc1ccc([N+](=O)[O-])cc1`, the outcome was inactive.
